Laboratory results taken from ChEMBL document CHEMBL3433997, “St. Jude Leishmania screening dataset” (2016).

These compounds were tested against Glucose transporter (Leishmania mexicana) (UniProt O61059) (assay: ST_JUDE_LEISH: Cytotoxicity at 2uM final concentration against transgenic Leishmania Mexicana promastigotes LmGT2 that are glucose transport deficient and complemented with the L. Mexicana glucose transporter 2. Activity is measured by DNA content using SYBR green in vitro).
Format: functional

Compound | inhibition
CCN(CC)CCN(Cc1ccc(-c2ccc(C(F)(F)F)cc2)cc1)C(=O)Cn1c(SCc2ccc(F)c(F)c2F)nc(=O)c2c1CCC2 | 3.4%
CC(C)(C)OC(=O)Cn1cnc2cc(NC(=O)c3cc([N+](=O)[O-])cc([N+](=O)[O-])c3)ccc21 | 3.89%
COc1ccc(CCNCCCCCCNCCc2ccc(-c3ccccc3)cc2)cc1OC | 49.7%
CCN(CC)CCN(Cc1ccc(-c2ccc(C(F)(F)F)cc2)cc1)C(=O)Cn1c(CCc2cccc(F)c2F)nc(=O)c2ccc(C)cc21 | 0.22%
COc1cc(/C=C/C(=O)NC2CCC(N3CCC(c4ccccc4C)CC3)CC2)cc(OC)c1 (stereo not given) | 0.77%
Cc1cccc2nc(-c3ccc(-c4cccc(NC(=O)Nc5ccccc5)c4)cc3)[nH]c12 | 8.18%
Cc1cccc(CNc2nc(C)cc(N[C@@H](Cc3ccccc3)C(=O)NCCc3ccccc3)n2)c1 | 0.77%
Cc1cc(OCCCN2CCC(NS(=O)(=O)c3cccc(Br)c3)C2)c2ccccc2n1 (stereo not given) | 1.56%
CCOC(=O)c1ccc2[nH]c(-c3ccc(C(=O)NCc4ccc(C(C)(C)C)cc4)cc3)nc2c1 | 1.02%
NC(=O)c1cccc(CN2Cc3ccccc3OC3(CCN(Cc4c[nH]c5cnccc45)CC3)C2)c1 | 0.09%
Cc1cc(=NN=Cc2ccc(Cl)cc2)c2cccc(C)c2[nH]1 | 6.63%
O=C(NC1CCN(Cc2ccccc2)CC1)c1csc2nc(-c3ccc(Cl)cc3)cn12 | 2.02%
COCc1nc(-c2ccccc2)nc(N2CCN(C(=O)NC(C)C)CC2)c1Cc1ccccc1F | 6.8%
CCCN1CCN(CCCNC(=O)c2cc3c(-c4ccc(Cl)cc4)nn(C)c3s2)CC1 | 10.2%
CCCCCCCCNCc1c(O)ccc2ccccc12 | 5.48%
CCCCCCCc1c(C)nc2cccc(OC)c2c1O | 33.9%
N#CCCN1CCN(Cc2cccc(-c3ccc(-c4nc5cc(C(F)(F)F)ccc5[nH]4)cc3)c2)CC1 | 2.78%
O=C(Nc1ccc2c(c1)CCC2)c1ccc(N2CCN(c3ccncc3)CC2)cc1 | 68.3%
CNc1nc(N/N=C/c2cc([N+](=O)[O-])c(Cl)cc2Cl)nc(Nc2cccc(C(F)(F)F)c2)n1 | 0.84%
O=[N+]([O-])c1ccc(Nc2nc(NCc3ccccc3)nc(N/N=C/c3ccccc3[N+](=O)[O-])n2)cc1 | 0.43%

Compound | inhibition
Cc1cccc2nc(-c3ccc(-c4cccc(NC(=O)C(C)CN(C)C)c4)cc3)[nH]c12 (stereo not given) | 3.93%
Cc1ccc2nc3sc(C(=O)NCCCN4CCC(N5CCCCC5)CC4)cc3cc2c1 | 3.19%
O=C(NCCN1CCCC1)c1cccc(Nc2nccc(Nc3ccc(Oc4ccccc4)cc3)n2)c1 | 2.53%
Cc1cccc2nc(-c3cccc(-c4cccc(NC(=O)Nc5cccc(C#N)c5)c4)c3)[nH]c12 | 10.3%
CNC(=O)c1ccccc1Nc1nc(Nc2ccc(N3CCN(C)CC3)nc2)ncc1C | 9.03%
Cc1[nH]c(C)c(-c2ccc(OCCCc3ccccn3)cc2)c(=O)c1Br | 8.48%
Cc1cnc(C(=O)Nc2cccc(-c3cccc(-c4nc5cc(F)ccc5[nH]4)c3)c2)cn1 | 5.18%
Cc1[nH]c(C)c(-c2ccc(-c3cccc(OC(F)(F)F)c3)nc2)c(=O)c1Cl | -0.63%
COc1ccc(NC(=O)NC2CCN(c3ccnc4cc(Cl)ccc34)C2)cc1 (stereo not given) | 1.86%
C=CCOC(=O)N1CCC(CNCc2cccc(-c3cccc(-c4nc5cc(F)ccc5[nH]4)c3)c2)C1 (stereo not given) | -0.93%
O=C(Nc1ccc2c(c1)CCN(C1CCC1)CC2)c1cn(-c2ccccc2)nc1-c1ccccc1 | 0.52%
Cc1ccc(Nc2ccnc3ccc(C(F)(F)F)cc23)cc1O | 2.31%
Clc1ccc(Nc2nc(NCc3ccccc3)nc(N/N=C/c3ccccn3)n2)cc1 | 77.6%
CCC(C)CN1CCN(c2ccc(NC(=O)c3cccs3)cc2)C(C)C1 (stereo not given) | 5.37%
C=C(C)COc1ccc(-c2n[nH]c(C(F)(F)F)c2-c2ccccc2OC)c(O)c1 | 6.48%
Nc1c2c(nc3ccc(NC(=O)Cc4ccccc4)cc13)CCCC2 | 6.71%
CN(c1ccccc1)c1ccnc(NC(=N)Nc2ccc(Cl)cc2)n1 | 5.1%
Cc1nc(C)c(-c2ccc(Oc3ccc(OC(F)(F)F)cc3)cc2)c(OC(=O)c2ccccc2)c1Cl | 2.37%
CCN(CC)CCCC(C)Nc1c(-c2ccc(C)cc2)cnc2ccccc12 (stereo not given) | 8.1%
Nc1ccnc2ccc(OCCCCCCc3ccccc3)cc12 | -1.14%
